Values joined by “and” are separate entries in the source; they are usually repeats but may differ in a detail not shown here. Equal entries are not always repeated. Results filed as inconclusive are left out. Active and inactive are the calls of the source. Unless noted, the call rests on the fitted dose curve.
Legend:
[1] = Cell Viability - BJ (AID 421); conditions: BJ fibroblast viability, qHTS;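 further: potency means the concentration at half of the fitted maximal effect; cells exposed to compound for 40 hours at 37 °C before readout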
Outline: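 Luminescent ATP signal (CellTiter-Glo, 20 min at room temperature) served as the read-out of viable BJ cells after 40 hours of compound treatment. Responses were scaled between DMSO and 100 uM tamoxifen, and AC50 values were obtained by Hill modeling.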

[2] = Cell Viability - HepG2 (AID 433); conditions: qHTS;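 further: potency means the concentration at half of the fitted maximal effect; potency for ATP loss meaning cytotoxicity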
Outline: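 HepG2 cells, 1500 per well, treated 40 hr at 37 °C in complete medium; viability from intracellular ATP by CellTiter-Glo luminescence. Normalized to DMSO and 100 uM tamoxifen; AC50 from Hill fit of qHTS concentration-response.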

[3] = Cell Viability - N2a (AID 540; active means well fitted cell-killing curve with a large enough effect;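 further: plate controls were DMSO alone for no effect and tamoxifen control for full effect; nearly all actives have a fitted effect of over 45% in size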); conditions: N2a mouse neuroblastoma cell viability; activity change, negative = cytotoxicity: at 92.2 µM (top of the series)
Outline: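 Mouse neuroblastoma N2a cells, 1500/well, exposed to compounds 40 h at 37 °C in complete medium. Viability measured as cellular ATP by CellTiter-Glo luminescence; AC50 from Hill fits of concentration-response.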

[4] = target: Glucocorticoid receptor (Homo sapiens) (UniProt P04150); test: qHTS assay for small molecule agonists of glucocorticoid receptor signaling (AID 588532; active means well fitted curve in the direction sought with a large enough effect in the signal ratio, with a control signal flat; the % refers to the signal ratio;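 further: 100% = dexamethasone at 0.1 µM and 0% = DMSO only wells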); conditions: HeLa MMTV-bla, beta-lactamase ratio, agonist, 18 h; stronger effect = higher value; percent of dexamethasone control, DMSO zero
Outline: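 MMTV-bla HeLa beta-lactamase reporter cells in 1% charcoal/dextran FBS medium, compounds up to 92 uM for 18 h at 37 C, CCF4 readout; normalized to 0.1 uM dexamethasone (100%), EC50 and efficacy from Hill fits.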

[5] = target: Glucocorticoid receptor (Homo sapiens) (UniProt P04150); test: qHTS assay for small molecule antagonists of glucocorticoid receptor signaling (AID 588533; active means well fitted inhibition curve with a large enough effect in the signal ratio, with a control signal flat, not every such curve was filed as active; the % refers to the signal ratio; further: on the % scale 0 is the no-effect control and ±100 the full control effect); conditions: HeLa MMTV-bla, GRE beta-lactamase ratio, antagonist mode, 18 h; series mostly up to 76.8 µM
Outline: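 Antagonist-mode qHTS: compound titrations added to GRE-bla HeLa cells, then dexamethasone 2 nM final; 18 h, 37 C. CCF4 FRET fluorescence normalized to dexamethasone and DMSO; IC50 from Hill fit.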

[6] = target: Peroxisome proliferator-activated receptor delta (Homo sapiens) (UniProt Q03181); test: qHTS assay for small molecule agonists of peroxisome proliferator-activated receptor delta signaling (AID 588534); conditions: HEK293T PPARdelta-UAS-bla, beta-lactamase ratio, 18 h; series mostly up to 76.7 µM;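 further: 0% = DMSO basal wells and 100% = positive control agonist at 10 µM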
Outline: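 Cells carrying a PPAR-delta beta-lactamase reporter were treated with compounds for 18 h at 37 °C in agonist mode. CCF4 fluorescence was read after 2 h; EC50 and efficacy from Hill fits.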

[7] = qHTS assay for small molecule antagonists of peroxisome proliferator-activated receptor delta signaling (AID 588535; active means well fitted inhibition curve with a large enough effect in the signal ratio, with a control signal flat, not every such curve was filed as active; the % refers to the signal ratio;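 on max response: cells co-treated with a PPAR-delta agonist as stimulator during compound exposure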); conditions: HEK293T PPARd-UAS-bla, beta-lactamase FRET ratio, 18 h; 460 nm channel
Outline: (§1)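 Antagonist-mode beta-lactamase reporter (GeneBLAzer PPAR-delta-UAS-bla) in HEK293T cells, 2% charcoal/dextran FBS, 4000 cells/well. Compound titrations, 18 h at 37 C; CCF4 ratio read, IC50 and efficacy from Hill fits.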

[8] = target: Peroxisome proliferator-activated receptor gamma (Homo sapiens) (UniProt P37231); test: qHTS assay for small molecule agonists of peroxisome proliferator-activated receptor gamma signaling (AID 588536; active means well fitted curve in the direction sought with a large enough effect in the signal ratio, with a control signal flat, not every such curve was filed as active; the % refers to the signal ratio;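 further: 0% = DMSO basal wells and 100% = rosiglitazone at 2 µM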); conditions: HEK293 PPARg-UAS-bla, beta-lactamase ratio, 16 h, percent of rosiglitazone response, DMSO as zero; series mostly up to 76.7 µM
Outline: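 PPAR-gamma-UAS-bla HEK293 cells in medium with 1% charcoal/dextran-treated FBS were exposed to compounds for 16 h at 37 C. Beta-lactamase activity was read with CCF4 substrate (405 nm excitation, 460/530 nm emission).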

[9] = target: Vitamin D3 receptor (Homo sapiens) (UniProt P11473); test: qHTS assay for small molecule antagonists of vitamin D receptor signaling (AID 588541); conditions: HEK293T VDR-UAS-bla, beta-lactamase ratio, antagonist mode; series mostly up to 76.7 µM;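 further: receptor activated by calcitriol during compound treatment; on the % scale 0 is the no-effect control and ±100 the full control effect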
Outline: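 VDR-UAS-bla HEK293T cells in 2% charcoal-stripped FBS were stimulated with 1-alpha,25-dihydroxyvitamin D3 (3 nM final) plus compound for 16 h at 37 C. The beta-lactamase CCF4 readout was normalized to 50 nM agonist and DMSO, and Hill fits gave IC50.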

[10] = target: Thyroid hormone receptor beta (Homo sapiens) (UniProt P10828); test: qHTS assay for small molecule agonists of thyroid hormone receptor beta signaling (AID 588545); conditions: TR-UAS-bla GripTite HEK 293, beta-lactamase ratio, agonist mode, 18 h; series mostly up to 76.7 µM;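 further: 0% = DMSO only and 100% = 10 nM T3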
Outline: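 TR-UAS-bla-GripTite HEK 293 cells in medium with 2% charcoal/dextran FBS, 0.1 mM NEAA and 1 mM sodium pyruvate were treated with titrated compounds for 18 hrs at 37 C. Beta-lactamase reporter was read with CCF4 dye (ex 405, em 460/530 nm); EC50 from Hill fits.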

[11] = target: Thyroid hormone receptor beta (Homo sapiens) (UniProt P10828); test: qHTS assay for small molecule antagonists of thyroid hormone receptor beta signaling (AID 588547; active means well fitted inhibition curve with a large enough effect in the signal ratio, with a control signal flat, not every such curve was filed as active; the % refers to the signal ratio;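 further: cells stimulated with 0.4 nM T3 agonist during compound exposure; on the % scale 0 is the no-effect control and ±100 the full control effect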); conditions: TR-UAS-bla HEK293, beta-lactamase ratio, antagonist mode, 18 h
Outline: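 TR-UAS-bla GripTite HEK293 cells in 2% charcoal/dextran FBS medium; compounds 0.59 nM to 92 uM with T3 at 0.4nM final, 18 h at 37 C. Beta-lactamase read by CCF4 fluorescence (460/530 nm); Hill fits gave IC50 and efficacy.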

[12] = qHTS assay for small molecule agonists of the antioxidant response element (ARE) signaling pathway (AID 651741; active means well fitted activation curve with a large enough effect in the signal ratio; the % refers to the signal ratio; further: potency means the concentration at half of the fitted maximal effect; on activation: % of control where 0% means no effect); conditions: HepG2 ARE-bla reporter, beta-lactamase FRET ratio, 16 h; series mostly up to 96 µM
Outline: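 CellSensor ARE-bla HepG2 cells (2,000/well) carrying ARE-driven beta-lactamase, exposed 16 h at 37 C. LiveBLAzer B/G FRET substrate added for 2 h at room temperature; fluorescence intensity read.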

[13] = qHTS assay for small molecule disruptors of the mitochondrial membrane potential - 1 hr assay (AID 651754); conditions: series mostly up to 92.2 µM; further: nearly all actives have a fitted effect of over 35% in size; further: potency means the concentration at half of the fitted maximal effect
Outline: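 HepG2 cells, attached overnight, were exposed to compound for 1 hr at 37C, then stained 30 min with a potentiometric dye. Ratio of red aggregate (590nm) to green monomer (535nm) fluorescence reports membrane potential; collapse shifts signal toward green.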

[14] = MultiTox-Fluor Cytotoxicity Assay - LYMP1-001 - Live Cells (AID 947; active means well fitted cell-killing curve with a large enough effect;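 further: 0% = DMSO only and full inhibition = tetraoctylammonium bromide control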); conditions: LYMP1-001 lymphoblastoid cells, live-cell protease fluorescence viability; series mostly up to 92.2 µM
[15] = target: Estrogen receptor (Homo sapiens) (UniProt P03372); test: qHTS assay for small molecule antagonists of estrogen receptor alpha signaling (AID 588513; active means well fitted curve in the direction sought with a large enough effect in the signal ratio, with a control signal flat, not every such curve was filed as active; the % refers to the signal ratio; further: on the % scale 0 is the no-effect control and ±100 the full control effect); conditions: ER-alpha-UAS-bla HEK293, beta-lactamase ratio, antagonist mode; series mostly up to 76.9 µM
Outline: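 ER-alpha-UAS-bla GripTite HEK 293 cells in 2% charcoal/dextran-treated FBS medium; compounds titrated (1:2, duplicate), then stimulated with 0.5 nM 17-beta-estradiol for 18 h at 37C. CCF4 beta-lactamase fluorescence; Hill-fit IC50 and efficacy.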

[16] = target: Peroxisome proliferator-activated receptor gamma (Homo sapiens) (UniProt P37231); test: qHTS assay for small molecule antagonists of peroxisome proliferator-activated receptor gamma signaling (AID 588537; active means well fitted inhibition curve with a large enough effect in the signal ratio, with a control signal flat, not every such curve was filed as active; the % refers to the signal ratio;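 further: reporter cells co-stimulated with 50 nM rosiglitazone agonist during compound treatment; % of control where 0% means no effect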); conditions: HEK293 PPARg-UAS-bla, beta-lactamase ratio, antagonist mode; series mostly up to 76.8 µM
Outline: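 PPARγ-UAS-bla HEK293 cells (3000/well) in 1% charcoal/dextran-stripped FBS are treated with compound, then stimulated with 50 nM rosiglitazone for 16 h at 37 °C. Read-out is CCF4 β-lactamase fluorescence after 2 h at RT. IC50 comes from Hill fits normalised to rosiglitazone and DMSO.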

[17] = qHTS assay for small molecule activators of the p53 signaling pathway (AID 651743; active means well fitted activation curve with a large enough effect in the signal ratio, not every such curve was filed as active; the % refers to the signal ratio; further: % of control where 0% means no effect); conditions: HCT-116 p53RE-bla, beta-lactamase FRET ratio, 16 h; activation: stronger effect = higher value
Outline: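 p53RE-bla HCT-116 cells carrying a beta-lactamase reporter under p53 response elements were exposed to compounds for 16 hours at 37 C. Reporter activity read as fluorescence after 2 hours at room temperature with LiveBLAzer B/G FRET substrate.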

[18] = Cell Viability - MRC5 (AID 434); conditions: MRC5 lung fibroblast viability, qHTS;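 further: potency means the concentration at half of the fitted maximal effect; potency reflects cytotoxicity seen as loss of intracellular ATP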
Outline: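 MRC5 normal human lung fibroblasts, 1500 cells/well, exposed to compound for 40 hr at 37 C. Cellular ATP was read by CellTiter-Glo luminescence; data normalized to DMSO and 100 uM tamoxifen, with AC50 from Hill fits.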

[19] = target: Peroxisome proliferator-activated receptor delta (Homo sapiens) (UniProt Q03181); test: qHTS assay for small molecule antagonists of peroxisome proliferator-activated receptor delta signaling (AID 588535); conditions: HEK293T PPARd-UAS-bla, beta-lactamase FRET ratio, 18 h; series mostly up to 76.7 µM;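 on max response: cells co-treated with a PPAR-delta agonist as stimulator during compound exposure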
Outline: as §1

[20] = target: Bile acid receptor (Homo sapiens) (UniProt Q96RI1); test: qHTS assay for small molecule agonists of farnesoid X receptor signaling (AID 588527); conditions: HEK293T FXR-UAS-bla, beta-lactamase ratio, 16 h; stronger effect = higher value;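 further: 0% = vehicle basal and 100% = reference agonist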
Outline: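 FXR-UAS-bla HEK293T, 10% dialyzed FBS; cpds up to 92 uM titration, 16 h 37 C; CCF4 dye 2 h RT; fluorescence. Normalized to chenodeoxycholic acid 100 uM (100%) and DMSO (0%); Hill fit gives EC50, efficacy.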

Chain of Thyroid hormone receptor beta (Homo sapiens) (P10828 whole entry, looked up): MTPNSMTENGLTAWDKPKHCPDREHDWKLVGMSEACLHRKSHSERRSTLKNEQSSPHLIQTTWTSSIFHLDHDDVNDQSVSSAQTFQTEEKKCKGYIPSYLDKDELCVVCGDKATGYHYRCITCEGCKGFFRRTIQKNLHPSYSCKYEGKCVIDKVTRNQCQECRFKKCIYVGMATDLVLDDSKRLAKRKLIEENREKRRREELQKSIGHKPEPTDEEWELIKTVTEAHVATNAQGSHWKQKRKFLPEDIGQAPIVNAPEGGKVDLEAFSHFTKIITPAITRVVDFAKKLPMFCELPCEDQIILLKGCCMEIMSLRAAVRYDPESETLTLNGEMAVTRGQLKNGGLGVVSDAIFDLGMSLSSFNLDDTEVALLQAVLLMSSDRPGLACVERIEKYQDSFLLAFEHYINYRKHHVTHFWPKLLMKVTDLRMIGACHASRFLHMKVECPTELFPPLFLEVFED
Chain of Peroxisome proliferator-activated receptor gamma (Homo sapiens) (P37231 whole entry, looked up): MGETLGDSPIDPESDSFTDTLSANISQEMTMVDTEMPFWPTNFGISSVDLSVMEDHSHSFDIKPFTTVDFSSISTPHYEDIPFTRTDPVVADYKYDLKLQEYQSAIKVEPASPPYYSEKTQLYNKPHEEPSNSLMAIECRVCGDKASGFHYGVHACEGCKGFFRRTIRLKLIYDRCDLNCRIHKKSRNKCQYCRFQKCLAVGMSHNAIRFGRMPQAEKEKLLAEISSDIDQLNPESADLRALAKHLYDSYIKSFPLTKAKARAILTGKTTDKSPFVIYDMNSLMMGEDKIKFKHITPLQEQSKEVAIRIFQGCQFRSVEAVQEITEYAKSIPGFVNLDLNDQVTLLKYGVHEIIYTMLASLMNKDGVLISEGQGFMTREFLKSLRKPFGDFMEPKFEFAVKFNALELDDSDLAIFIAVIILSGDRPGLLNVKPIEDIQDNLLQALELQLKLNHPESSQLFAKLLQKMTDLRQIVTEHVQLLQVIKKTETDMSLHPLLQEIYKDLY
Chain of Vitamin D3 receptor (Homo sapiens) (P11473 whole entry, looked up): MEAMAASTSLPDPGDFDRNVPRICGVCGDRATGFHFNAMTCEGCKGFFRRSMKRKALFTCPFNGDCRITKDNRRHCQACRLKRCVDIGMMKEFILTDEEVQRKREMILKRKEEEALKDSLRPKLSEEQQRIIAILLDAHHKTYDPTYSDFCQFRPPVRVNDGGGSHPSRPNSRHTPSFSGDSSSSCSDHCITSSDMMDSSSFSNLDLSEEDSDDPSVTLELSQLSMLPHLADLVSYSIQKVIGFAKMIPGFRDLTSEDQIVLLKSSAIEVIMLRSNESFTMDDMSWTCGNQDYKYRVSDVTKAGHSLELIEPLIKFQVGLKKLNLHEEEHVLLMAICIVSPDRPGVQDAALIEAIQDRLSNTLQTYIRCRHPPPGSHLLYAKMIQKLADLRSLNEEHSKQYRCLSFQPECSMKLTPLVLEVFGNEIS
Chain of Estrogen receptor (Homo sapiens) (P03372 whole entry, looked up): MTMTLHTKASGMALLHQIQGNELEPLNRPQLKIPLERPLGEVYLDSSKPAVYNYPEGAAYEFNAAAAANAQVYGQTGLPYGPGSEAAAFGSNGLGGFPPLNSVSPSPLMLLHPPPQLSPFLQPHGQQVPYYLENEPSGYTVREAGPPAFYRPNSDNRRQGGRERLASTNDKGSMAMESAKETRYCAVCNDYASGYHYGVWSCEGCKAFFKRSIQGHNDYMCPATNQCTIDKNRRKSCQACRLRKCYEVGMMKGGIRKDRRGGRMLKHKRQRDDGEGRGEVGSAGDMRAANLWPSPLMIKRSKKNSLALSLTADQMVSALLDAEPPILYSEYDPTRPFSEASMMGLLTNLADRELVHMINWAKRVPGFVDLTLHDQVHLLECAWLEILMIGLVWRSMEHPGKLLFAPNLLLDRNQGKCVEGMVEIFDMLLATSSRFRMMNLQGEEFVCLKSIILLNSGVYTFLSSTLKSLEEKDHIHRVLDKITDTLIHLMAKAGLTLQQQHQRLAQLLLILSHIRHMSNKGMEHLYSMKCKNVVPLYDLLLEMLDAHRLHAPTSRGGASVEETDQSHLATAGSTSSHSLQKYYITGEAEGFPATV
Chain of Glucocorticoid receptor (Homo sapiens) (P04150 whole entry, looked up): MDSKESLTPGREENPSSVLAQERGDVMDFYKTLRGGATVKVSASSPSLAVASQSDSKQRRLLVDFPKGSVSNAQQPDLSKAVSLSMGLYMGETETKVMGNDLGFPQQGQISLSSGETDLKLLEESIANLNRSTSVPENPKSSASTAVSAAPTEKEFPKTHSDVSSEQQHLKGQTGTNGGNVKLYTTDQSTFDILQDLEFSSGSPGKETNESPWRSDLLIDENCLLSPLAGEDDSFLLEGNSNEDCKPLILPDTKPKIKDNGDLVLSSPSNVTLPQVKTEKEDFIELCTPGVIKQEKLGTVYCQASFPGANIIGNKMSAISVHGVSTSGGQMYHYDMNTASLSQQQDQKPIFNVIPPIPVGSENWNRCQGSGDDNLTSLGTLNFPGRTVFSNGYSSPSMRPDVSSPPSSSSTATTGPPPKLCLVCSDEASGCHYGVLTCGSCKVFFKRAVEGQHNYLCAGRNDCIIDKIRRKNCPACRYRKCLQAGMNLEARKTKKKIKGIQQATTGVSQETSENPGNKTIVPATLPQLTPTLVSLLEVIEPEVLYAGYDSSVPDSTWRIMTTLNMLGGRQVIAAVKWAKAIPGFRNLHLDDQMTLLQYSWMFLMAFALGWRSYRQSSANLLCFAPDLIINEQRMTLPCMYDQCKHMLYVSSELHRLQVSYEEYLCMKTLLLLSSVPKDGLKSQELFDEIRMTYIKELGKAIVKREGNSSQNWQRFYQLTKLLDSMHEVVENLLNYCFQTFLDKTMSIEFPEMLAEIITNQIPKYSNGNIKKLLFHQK
Chain of Peroxisome proliferator-activated receptor delta (Homo sapiens) (Q03181 whole entry, looked up): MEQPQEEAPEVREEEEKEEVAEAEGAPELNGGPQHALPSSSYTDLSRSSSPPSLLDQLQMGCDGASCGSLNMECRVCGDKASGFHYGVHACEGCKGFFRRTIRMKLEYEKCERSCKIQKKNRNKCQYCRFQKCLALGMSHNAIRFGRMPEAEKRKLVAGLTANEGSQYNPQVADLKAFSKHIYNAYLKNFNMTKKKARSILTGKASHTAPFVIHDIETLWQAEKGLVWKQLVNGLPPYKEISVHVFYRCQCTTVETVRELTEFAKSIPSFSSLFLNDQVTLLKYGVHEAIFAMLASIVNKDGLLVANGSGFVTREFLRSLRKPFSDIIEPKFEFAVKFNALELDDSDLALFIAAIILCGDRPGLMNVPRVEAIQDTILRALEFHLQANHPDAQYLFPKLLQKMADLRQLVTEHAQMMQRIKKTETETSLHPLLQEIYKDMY
Chain of Bile acid receptor (Homo sapiens) (Q96RI1 whole entry, looked up): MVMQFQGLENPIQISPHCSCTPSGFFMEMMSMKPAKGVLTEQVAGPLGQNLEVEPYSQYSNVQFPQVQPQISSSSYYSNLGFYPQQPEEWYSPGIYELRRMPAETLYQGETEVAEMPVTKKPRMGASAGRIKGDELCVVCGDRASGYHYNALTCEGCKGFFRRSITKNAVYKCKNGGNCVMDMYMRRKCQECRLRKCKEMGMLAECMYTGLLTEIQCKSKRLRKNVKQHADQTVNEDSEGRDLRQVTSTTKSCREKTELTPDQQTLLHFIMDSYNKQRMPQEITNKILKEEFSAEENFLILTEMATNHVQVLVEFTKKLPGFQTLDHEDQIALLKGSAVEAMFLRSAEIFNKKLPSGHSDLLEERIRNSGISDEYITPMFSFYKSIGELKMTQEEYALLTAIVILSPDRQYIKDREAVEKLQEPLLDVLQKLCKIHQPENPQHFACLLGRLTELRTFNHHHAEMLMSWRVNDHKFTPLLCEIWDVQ

CC(C)(C)OOC(=O)c1ccccc1
inactive: Potency [1] > 92 µM | Potency [2] > 92 µM | Potency [3] | activation [4] 1.21% and -1.74% | outcome [5] | outcome [6] | outcome [8] | outcome [9] | Potency [10] | activity change % (negative = inhibition) [11] 11.4% | Potency [12] | Potency [13]
-0.545%: max response [7]

Clc1ccc(C(Cl)(Cl)Cl)cc1Cl
inactive: Potency [1] > 92 µM | Potency [3] | outcome [14] | Potency [15] | outcome [5] | outcome [6] | outcome [8] | Potency [16] | outcome [9] | activation [17] 0.791% | Potency [13]

O=C(O)CBr
inactive: Potency [1] > 92 µM | Potency [18] > 92 µM | Potency [3] | outcome [14] | outcome [6] | outcome [19] | outcome [8] | Potency [16] | Potency [10] | activity change % (negative = inhibition) [11] 11.6% | activation [17] -0.316%
-19.5%: max response [7]

Nc1cc(Cl)ccc1O
active: Potency [12] 10.6 µM | Potency [13] 29.8 µM
-44.8%: max response [7]
inactive: Potency [1] > 92 µM | outcome [14] | Potency [15] | activation [4] 3.82% | outcome [5] | outcome [19] | outcome [8] | Potency [10] | activation [17] -1.47%

CC(C)OS(C)(=O)=O
-20%: max response [7]
inactive: Potency [1] > 92 µM | Potency [18] > 92 µM | Potency [3] | outcome [14] | Potency [15] | activation [20] -3.78% | outcome [6] | outcome [19] | outcome [9] | activity change % (negative = inhibition) [11] 8.49% | activation [17] -0.853% | Potency [13]

O=[N+]([O-])/C=C/c1ccccc1
20.9%: max response [7]
inactive: Potency [1] > 92 µM | activation [20] 2.07% | activation [4] -1.34% | outcome [5] | outcome [6] | outcome [19] | outcome [8] | Potency [16] | activity change % (negative = inhibition) [11] -15.9% | activation [17] 10.5% | Potency [13]

Oc1cccc(Cl)c1Cl
inactive: Potency [1] > 92 µM | Potency [3] | outcome [14] | Potency [15] | activation [4] -0.403% | outcome [5] | outcome [6] | outcome [8] | Potency [16] | activity change % (negative = inhibition) [11] 9.41% | Potency [13]

CCCCCOC(=O)c1ccccc1C(=O)OCCCCC
inactive: Potency [1] > 92 µM | Potency [18] > 92 µM | outcome [14] | Potency [15] | activation [4] 5.29% and -3.67% | outcome [5] | outcome [8] | Potency [16] | Potency [10] | Potency [12] | activation [17] -1% and 1.8% | Potency [13]
